Results on 15 compounds are retold here after PubChem BioAssay (EPA / NIEHS).

Inconclusive results are not listed. Active and inactive are the calls of the source. The calls were made as follows, unless noted: active = hit-call score of the fitted dose curve at least 0.9, where 1 is the maximum; inconclusive = response in the unintended direction; inactive = score below 0.9.

A short description of experiment [1]: CCTE_Deisenroth_5AR_NBTE_donor: CCTE's 5alpha-reductase NanoBRET Target Engagement Assay […], Deisenroth Lab (AID 2284319; active = hit-call score of the fitted dose curve at least 0.9, where 1 is the maximum; inactive = score below 0.9). The note with it: actives raise or lower the signal. The method, boiled down: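 HEK293T cells transiently expressing SRD5A2-NanoLuc, exposed 5 h to chemicals (8 points, 10 nM - 29.9 uM), with testosterone tracer for the final 2 h. Donor luminescence at 460 nm read after Nano-Glo substrate plus extracellular NanoLuc inhibitor; bidirectional fit versus DMSO.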
In general terms: BRET reads energy transfer from a luciferase to a nearby fluorophore.

A short description of experiment [2]: CCTE_Deisenroth_5AR_NBTE_acceptor: CCTE's 5alpha-reductase NanoBRET Target Engagement Assay - Autofluorescence Screen, Deisenroth Lab (AID 2284321; active = hit-call score of the fitted dose curve at least 0.9, where 1 is the maximum; inactive = score below 0.9;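 also: compound fluorescence in the acceptor channel under 460 nm excitation flags autofluorescence artifacts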). Conditions: actives raise or lower the signal. Put shortly: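 Chemicals diluted to a nominal 100 uM in DMSO were scanned at 460 nm excitation. Samples were read in three independent runs (n=3). Gain or loss of acceptor signal was fitted relative to DMSO.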

The subject of another experiment is SRD5A2 (gene 6716). Nature of the experiment: CCTE_Deisenroth_5AR_NBTE_ratio: CCTE's 5alpha-reductase NanoBRET Target Engagement Assay - Ratio, Deisenroth Lab (AID 2284322; active = hit-call score of the fitted dose curve at least 0.9, where 1 is the maximum; inactive = score below 0.9). The note with it: actives raise or lower the signal. Put shortly: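 SRD5A2-NanoLuc HEK293T; cmpd 10 nM-29.9 uM, 3 h preinc + testosterone tracer 2 h; NanoBRET ratio 650/460; bidirectional fit vs DMSO.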

Experiment [3] in a line: VALA_TUBIPS_Antagonist_TubuleLength: VALA Sciences human iPS-derived Endothelial Tubule Formation (TUBIPS) Antagonist Assay (AID 2284313). Put shortly: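 Tubule length was quantified by high-content imaging of CD31- and nuclear-stained cells, with 0.1% DMSO as neutral and 100 uM suramin as inhibition control. Compounds were applied for 3 days, in 10 ng/ml VEGF, to cultures pre-grown 3 days.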

Experiment [4] is described as follows: VALA_TUBHUV_Antagonist_TubuleLength: VALA Sciences human Umbilical Vein Endothelial Tubule Formation (TUBHUV) Antagonism Assay (AID 2284325). The method, boiled down: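 Tubule length was imaged via CD31 immunofluorescence after a further 3-day compound exposure in 10 ng/ml VEGF, following 3-day pre-culture of HUVEC with HDF at 1:3. Vehicle 0.1% DMSO; suramin (100 uM) inhibition control.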

The nature of experiment [5]: VALA_TUBIPS_Antagonist_CellCount: Viability Assessment in the VALA Sciences human iPS-derived Endothelial Tubule Formation (TUBIPS) Antagonism Assay (AID 2284335).
Experiment [6] in a line: VALA_MIGHUV1_ScratchOnly_WoundArea: VALA Sciences human Umbilical Vein Endothelial Cell Migration (MIGHUV) Assay, Area of Scratch Wound Inhibited Recovery (AID 2284336). The method, boiled down: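 Wound area remaining after 24 h recovery imaged by Hoechst nuclear fluorescence in scratched HUVEC cultures, chemicals added within 30 min of scratching across a 6-point series. Gain of signal fitted against 0.1% DMSO; cytochalasin D positive control.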

Another experiment has as its system SERPINA7 (gene 6906). The experiment in a line: CCTE_GLTED_hTBG: CCTE's human Thyroxine-binding Globulin (TBG) Inhibition Assay, Great Lakes Toxicology and Ecology Division (GLTED) Lab (AID 2284343).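 Also: active chemicals lower fluorescence versus DMSO baseline by displacing probe.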 Put shortly:
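Fluorescence (ex 380/em 475) reports ANSA displaced from human TBG after a 2 h incubation with test chemical, without cells. Loss of signal indicates displacement, with DMSO serving as baseline.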

Experiment [7] is described as follows: TAMU_PeakParms_SingleDonor1434_Asystole: Texas A&M University (TAMU) 1.5-hr Human Induced Pluripotent Stem Cell (iPSC)-derived Cardiomyocytes Calcium (Ca+2) Flux Assay for Cardiotoxicity: Asystole (quiescence of beating) (AID 2284328). Put shortly:
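Human iPSC-derived cardiomyocytes (donor 1434) were exposed to 0.2, 1, 10 and 100 uM compound in 0.5% DMSO for 90 min at 37C. Ca2+-dye fluorescence gave average peak frequency; POD is EC95, a 95% beat-rate drop versus DMSO.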

The test system of another experiment is IYD (gene 389434). Nature of the experiment: CCTE_GLTED_hIYD: CCTE's human Iodotyrosine Deiodinase (xIYD) Inhibition Assay, Great Lakes Toxicology and Ecology Division (GLTED) Lab (AID 2284317).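 Also: cell-free human IYD enzyme made in baculovirus insect cells; iodide freed from monoiodotyrosine measured by cerium arsenite color change at 420 nm.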 The method, boiled down: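 Cell-free; baculovirus/insect-cell hIYD + MIT substrate + chemical, 3 h. Dowex column cleanup, then Ce4+/As3+ Sandell-Kolthoff read at A420 nm. Triplicate plates; normalized to 3-nitro-L-tyrosine (positive) and DMSO/NaOH (solvent).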

A short description of experiment [8]: CCTE_Deisenroth_DEVTOX-GLR_legacy_CellCount: (Legacy) Viability Assessment in CCTE's DevTox GLR-Endo Assay, Deisenroth Lab (AID 2284331; active = hit-call score of the fitted dose curve at least 0.9, where 1 is the maximum; inactive = score below 0.9). The note with it: actives raise or lower the signal. Put shortly:
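Human pluripotent RUES2-GLR cells differentiated 48 h with two 24-h-interval exposures, 10-point 1 nM–200 uM series, 0.2% DMSO. Fixed nuclei counted by high-content imaging (5 fields/well); bidirectional fit vs DMSO, n≥4.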

Experiment [9] concerns SRY-box transcription factor 17 (SOX17) Protein Expression, Deisenroth Lab, SOX17 (gene 64321). The experiment in a line: CCTE_Deisenroth_DEVTOX-GLR_legacy_Sox17: (Legacy) CCTE's DevTox GLR-Endo Assay Evaluation of SRY-box transcription factor 17 (SOX17) Protein Expression, Deisenroth Lab (AID 2284341; active = hit-call score of the fitted dose curve at least 0.9, where 1 is the maximum; inactive = score below 0.9). The note with it: actives raise or lower the signal. The method, boiled down:
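RUES2-GLR human pluripotent cells differentiated toward endoderm for 48 h, dosed twice at 24 h intervals (1 nM–200 uM, 10 points). Imaging gives % SOX17+ cells (intensity >5x BMAD above pluripotent control median); bidirectional fit versus 0.2% DMSO.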

Experiment [10] relates to SRY-box transcription factor 2 (SOX2) Protein Expression, Deisenroth Lab, SOX2 (gene 6657). The experiment in a line: CCTE_Deisenroth_DEVTOX-GLR_legacy_Sox2: (Legacy) CCTE's DevTox GLR-Endo Assay Evaluation of SRY-box transcription factor 2 (SOX2) Protein Expression, Deisenroth Lab (AID 2284346; active = hit-call score of the fitted dose curve at least 0.9, where 1 is the maximum; inactive = score below 0.9). The method, boiled down: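 Two exposures, 24 h apart, during 48 h defined-media differentiation of seeded RUES2-GLR cells; nuclei-stained cells imaged. Sox2 positivity called at 5x BMAD above endoderm control median, DMSO median subtracted.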

A short description of experiment [11]: IUF_NPC2-5_viability_120hr: Viability Assessment at 120 hours in the Leibniz Research Institute for Environmental Medicine (IUF) Neural Progenitor Cell Migration and Differentiation Assay (NPC2-5) (AID 2284312; active = hit-call score of the fitted dose curve at least 0.9, where 1 is the maximum; inactive = score below 0.9). The method, boiled down: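 Human fetal (GW 16-19) neural progenitor spheres of 0.3 mm were plated on poly-D-lysine/laminin in N2 differentiation medium and exposed from day 0 for 120 h, with half-medium refresh at day 3. Viability was read as alamar blue resazurin-to-resorufin fluorescence against DMSO.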

A short description of experiment [12]: CCTE_Mundy_HCI_iCellGluta_NOG_NeuriteLength: CCTE's Neurite Outgrowth Assay in iCellGluta cells for Neurite Length, Mundy Lab (AID 2284318). Put shortly: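 Automated high-content imaging of betaIII-tubulin (Alexa Fluor-488) and Hoechst-stained cells gave neurite length, normalized to the DMSO baseline.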
Experiment [13] can be described thus: IUF_NPC1_cytotoxicity_72hr: Cytotoxicity Assessment at 72 hours in the Leibniz Research Institute for Environmental Medicine (IUF) Neural Progenitor Cell Proliferation Assay (NPC1) (AID 2284332).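 Also: rising LDH signal means more cytotoxicity.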 Put shortly:
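LDH in supernatant, resazurin→resorufin fluorescence (RFU), 72 h exposure, no re-dosing. Cells: primary hNPC spheres, one per well, EGF+FGF medium, 37C/5% CO2, pH 7.2-7.6. Fit: positive direction vs baseline and dynamic range.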

The nature of experiment [14]: CCTE_Mundy_HCI_iCellGluta_NOG_NeuronCount: CCTE's Neurite Outgrowth Assay in iCellGluta cells for Neuron Count, Mundy Lab (AID 2284340).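 Also: cells fixed about 48 h after compound addition.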 Put shortly:
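Neuron count read by automated high-content imaging of Hoechst 33342 and betaIII-tubulin/Alexa Fluor-488 labelling in human iPSC glutamatergic neurons. Activity fitted relative to DMSO.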

Experiment [15] can be described thus: CCTE_Mundy_HCI_iCellGluta_NOG_NeuriteCount: CCTE's Neurite Outgrowth Assay in iCellGluta cells for Neurite Count, Mundy Lab (AID 2284342).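 Also: chemical exposure about 48 hours starting 2 hours after plating.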
The next experiment relates to TTR (gene 7276). Nature of the experiment: CCTE_GLTED_hTTR_0.5uM: CCTE's human Transthyretin (hTTR) Inhibition Assay, with 0.5uM TTR, Great Lakes Toxicology and Ecology Division (GLTED) Lab (AID 2284320; active = hit-call score of the fitted dose curve at least 0.9, where 1 is the maximum; inactive = score below 0.9). Put shortly:
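Probe (ANSA) displacement from 0.5 uM human transthyretin was followed by fluorescence (ex 380, em 475) after a 2 h incubation with chemical. Activity was scored as signal loss and fitted positively relative to DMSO.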

Experiment [16] in a line: Tanguay_ZF_120hpf_MO24: Oregon State University Tanguay Lab 24 Hour Post-fertilization zebrafish Assay for Mortality (AID 2284389; active = hit-call score of the fitted dose curve at least 0.9, where 1 is the maximum; inactive = score below 0.9). Put shortly: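 Embryo death at 24 hpf was recorded as present or absent in Tropical 5D zebrafish, dechorionated at 4 hpf and dosed statically from 6 hpf (28C, 0.64% DMSO); 5 uM trimethyltin chloride served as positive control.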

For the compound `Clc1ccc(C(c2ccccc2Cl)C(Cl)(Cl)Cl)cc1` (centres undefined), the outcome in experiment [1] and in [2] was inactive. Further, in the experiment with SRD5A2 (gene 6716), the AC50 was 50 µM (active).
As to `Oc1ccc(C(c2ccc(O)cc2)(C(F)(F)F)C(F)(F)F)cc1`, the result in experiment [3], in [4], in experiment [5] and in experiment [6] was inactive. The AC50 with SERPINA7 (gene 6906) is 17.1 µM (active).
Take `c1cc2ccc3cccc4ccc(c1)c2c34`: the outcome in experiment [7] was inactive.
For `CC(C)(c1ccccc1)c1ccc(O)cc1`, the result (in [1]; in [2]; with SRD5A2 (gene 6716)) was inactive. Further, in the experiment on SERPINA7 (gene 6906), the half-maximal activity concentration (AC50) was 3.54 µM (active).
Take `Sc1ccccc1`: in the experiment on SERPINA7 (gene 6906), the AC50 is 14.1 µM (active).
As to `CC(c1ccc(O)cc1)(c1ccc(O)cc1)c1ccc(O)cc1`, the AC50 in the experiment on SERPINA7 (gene 6906) was 11.5 µM (active).
As to `CCCCCCCCCc1ccc(O)cc1`, the AC50 in the experiment with IYD (gene 389434) was 24.1 µM (active); in the experiment with SERPINA7 (gene 6906) it was 5.76 µM (active).
For the compound `CC1=C2C[C@H]3[C@@H](CC=C4C[C@@H](O)CC[C@@]43C)[C@@H]2CC[C@]12O[C@@H]1C[C@H](C)CN[C@H]1[C@H]2C`, the result in experiment [8], in experiment [9] and in [10] was inactive.
With `ClC1=C(Cl)[C@]2(Cl)[C@@H]3[C@@H]4C[C@@H]([C@H]5O[C@@H]45)[C@@H]3[C@@]1(Cl)C2(Cl)Cl`, the outcome in experiment [7] was inactive. Further, the AC50 with SERPINA7 (gene 6906) is 1.56 µM (active).
For `CCC(C)c1cc([N+](=O)[O-])cc([N+](=O)[O-])c1O` (centres undefined), the AC50 in experiment [1] is 29.4 µM (active); in experiment [2] it was 9.91 µM (active); with SRD5A2 (gene 6716), 53.3 µM (active); with SERPINA7 (gene 6906), 19.3 µM (active).
On to `CC#Cc1cc(C)nc(Nc2ccccc2)n1`, for which the compound was called inactive in the experiment with IYD (gene 389434).
`CO/C=C(/C(=O)OC)c1ccccc1COc1cccc(C(F)(F)F)n1`: the AC50 in experiment [11] was 6.8 µM (active); in [12], 5.9 µM (active); in experiment [14] it was 35.8 µM (active); in experiment [15], 20 µM (active). Moreover, the outcome in [13] was inactive.
For the compound `ClC(Cl)=C(c1ccc(Cl)cc1)c1ccc(Cl)cc1`, the call (in experiment [1]; in experiment [2]; in the experiment on SRD5A2 (gene 6716)) was inactive.
On to `C=CC(N)=O`, for which the compound was classed as inactive in [11], in experiment [7], in experiment [8], in experiment [13], in [9] and in experiment [10].
For `O=S(=O)(O)C(F)(F)C(F)(F)C(F)(F)C(F)(F)F`, the outcome (in experiment [11]; in experiment [12]; in [13]; in [14]; in [15]; in the experiment on SERPINA7 (gene 6906)) was inactive. Besides, the result in [16] was inactive. In addition, in the experiment with TTR (gene 7276), the AC50 is 0.788 µM (active).

What is called AC50 is the concentration giving half of the maximal activity seen.
